Sampled rows, rich in hits. Any-hit rate of the full collection: about 1%.
APE1 inh: blocks human APE1 abasic DNA cleavage; P27695; recombinant APE1, TAMRA/BHQ-2 abasic DNA cleavage fluorescence; Potency, µM (doses to about 65.8 µM), for the others: top-dose activity change, negative = inhibition, most hits filed as inhibitors; actives 0.35% (n = 350,000);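 note: plate controls were vehicle for no effect and reference inhibitor for full effect; nearly all actives have a fitted effect of over 55% in size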
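Substrate: short duplex with […] THF abasic site, 5'-TAMRA and 3'-BHQ-2, 50 nM final. APE1 at 0.75 nM, preincubated 15 min RT with compound. Fluorescence increase from first to third read measured activity.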
BLM inh-1: Bloom syndrome helicase (human) inhibition | actives 0.2% (n = 350,000) | Potency, µM (doses to about 56.1 µM), inactives show top-dose activity change, negative = inhibition, most hits filed as inhibitors | recombinant BLM DNA unwinding, fluorescence dequenching | P54132;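 note: plate controls were vehicle for no effect and no enzyme for full effect; nearly all actives have a fitted effect of over 35% in size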
FEN1 inhibitor: blocks human flap endonuclease 1; Potency, µM (doses to about 114 µM), for inactives: top-dose activity change, negative = inhibition, usual class: inhibitors; P39748; Recombinant FEN1 flap cleavage, fluorescence, 15 min; actives 0.35% (n = 390,000); note: nearly all actives have a fitted effect of over 65% in size
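Enzyme 10 nM, 15 min RT preincubation with compound; start with substrate 50 nM final; reads at 0 and 15 min; qHTS titration, four-parameter Hill fit.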
L3MBTL1 inh: L3MBTL1 (human) inhibition; Q9Y468; AlphaScreen L3MBTL1–H3K9me1 peptide binding; Potency, µM (doses to about 57.1 µM), for inactives: top-dose activity, negative = inhibition, most hits filed as inhibitors; actives 0.66% (n = 230,000); AID 485360; note: nearly all actives have a fitted effect of over 60% in size
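AlphaScreen assay: L3MBTL1 (50 nM final) was preincubated 30 min at room temperature with biotinylated H3(1-15)K9me1 peptide (75 nM final), then 30 min with library compounds; streptavidin donor and nickel chelate acceptor beads (10 ug/mL final) added, 30 min dark.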
WRN inhibitor: WRN helicase (human) inhibition; Potency, µM (doses to about 114 µM), without a hit: top-dose activity change, negative = inhibition, actives largely listed as inhibitors; actives 0.46% (n = 360,000); WRN helicase unwinding, fluorescent forked duplex, kinetic; Q14191; note: nearly all actives have a fitted effect of over 55% in size
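Kinetic red-fluorescence monitoring (525/598 nm) tracks WRN helicase activity after 100 nM fluorophore-quencher forked duplex and 2 mM ATP are added to 20 nM enzyme pretreated 15 min at room temperature with compound.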
RECQ1 helicase: RECQ1 (human) helicase inhibition; P46063; RECQ1 DNA unwinding, red fluorescence kinetic read; AID 2549; actives 0.54% (n = 240,000); Potency, µM (highest dose often 57.3 µM), for the others: at the highest dose activity, negative = inhibition, usual class: inhibitors;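 note: plate controls were vehicle for no effect and no enzyme for full effect; nearly all actives have a fitted effect of over 30% in size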
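RECQ1T1 50 nM; forked duplex (20 bp + 30-nt ss tails) 200 nM, ATP 2 mM final; pH 8.0, 2 mM MgCl2, 2.5 ug/ml poly(dI-dC); 15 min compound preincubation; discontinuous kinetic read over 2 h at RT.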
BLM inh-2: BLM (human) helicase inhibition, confirmation | shares compounds with BLM inh-1 | BLM DNA unwinding, fluorescence quenching, biochemical | Potency, µM, for inactives: max response, negative = inhibition, most hits filed as inhibitors | actives 40% (n = 220) | AID 2585;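 note: strand separation dequenches TAMRA so unwinding raises red fluorescence; series mostly up to about 69 µM; nearly all actives have a fitted effect of over 45% in size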
An asterisk follows results filed as active; i = inactive; ? = inconclusive; . = no result given; [ ] = another dose, or the depositor's remark. Calls come from the whole dose curve; as a rule, active = well fitted curve in the direction sought with a large enough effect; inconclusive = small, poorly fitted or top-dose-only effect, or another doubt; inactive = no such curve, though single readings can be large; an effect the other way counts as inactive or inconclusive. Unless noted, % is set by controls: 0 for no effect and ±100 for the full control effect; potency is the fitted concentration of half-maximal effect.

SMILES	APE1 inh	BLM inh-1	FEN1 inhibitor	L3MBTL1 inh	WRN inhibitor	RECQ1 helicase	BLM inh-2
COc1ccc2c(c1)Cc1sc(NC(=O)c3cccnc3)nc1-2	?	18µM*	-1%	?	2%[57.1 µM]	-2%	?
CCCCC(=O)N1CCN(c2nc3ccc(Br)cc3s2)CC1	-17%	-3%	7%	.	3%	.	.
O=c1cc(-c2ccc(O)cc2)oc2c([C@@H]3O[C@H](CO)[C@@H](O)[C@H](O)[C@H]3O)c(O)c([C@@H]3O[C@H](CO)[C@@H](O)[C@H](O)[C@H]3O)c(O)c12	?	-2%	-11%	-1%	-4%	-8%	.
CCOc1ccc(-c2nc(SCC(=O)Nc3cc(F)ccc3F)n3[nH]c(=O)cc3n2)cc1	.	10µM*	-21%	.	.	.	11µM*
Cc1nccn1CCOc1ccccc1Cl	35%	-2%	-1%	-11%	4%	.	.
CCn1ncc(Br)c1C(=O)Nc1ccc(C(=O)OC(C)C)cc1	-3%	3.5µM*	-6%	.	-6%	-12%	?
COc1ccc(Cl)c(Cn2cnc3c(cnn3C(C)(C)C)c2=O)c1F	-4%	.	21%	.	.	.	.
COc1ccccc1CNC(=O)/C=C/c1ccc(Br)o1	14%	10µM*	5%	.	-15%	-9%	-11%
Nc1c(C(=O)NC2CC2)sc2nc3c(c(-c4ccco4)c12)CC/C3=C/c1ccco1	3%	5.6µM*	5.6µM*	0.89µM*	50µM*	-12%	?
O=C(O)C1CSC(c2ccco2)N1 (stereo not given)	14µM*	25µM*	?	44%	14µM*	32µM*	3%
CO/N=C(\C(=O)N[C@@H]1C(=O)N2C(C(=O)OCOC(=O)C(C)(C)C)=C(/C=C\c3scnc3C)CS[C@H]12)c1csc(N)n1	-3%	.	.	.	.	.	.
Cc1cccc(C)c1-n1c(SCC(=O)Nc2ccc(C(=O)O)cc2)nnc1-c1ccc([S+](=O)([O-])N2CCCC2)cc1	24%	.	.	.	.	.	.
COc1cccc(C2/C(=C(\O)c3ccc4c(c3)OCCO4)C(=O)C(=O)N2CCN(C)C)c1 (stereo not given)	?	8.9µM*	6%	7%	-10%	i	-7%
COc1cccc(-c2cccc3c2NC(=O)C3(C)Cc2ccccc2F)c1 (stereo not given)	.	.	.	.	6%	.	.
CCOC(=O)C1CCN(c2nc3ccccc3n2CC(=O)c2ccccc2)CC1	0%	20µM*	19%	-9%	-6%	i	-2%
CC(=O)NC(c1ccco1)c1cc(Br)c2cccnc2c1O (stereo not given)	29%	.	.	?	.	.	.
COc1cc2c(cc1OC)n(Cc1cccc(C(F)(F)F)c1)c(=O)n1nc(-c3ccccc3)nc21	.	-6%	-2%	.	.	.	.
C=CC1=C2C=C(C3CC3)N(Cc3ccco3)C=C2C(=O)C(C)(OC(=O)c2ccco2)C1=O (stereo not given)	2%[12.4 µM]	-4%[12.4 µM]	.	.	.	i[11.5 µM]	.
FC(F)(F)c1cc(Oc2ccccc2Cl)nc(-c2ccccn2)n1	3%	4.5µM*	4%	2%	-1%	-5%	4.1µM*
Cc1ccc(-c2nn3c(C)nnc3s2)cc1NC(=O)c1ccc(-c2ccc(Cl)cc2Cl)o1	-2%	11µM*	56µM*	7%	?	i	7.3µM*
Cn1c(SCC(=O)c2cc(Cl)c(Cl)s2)nnc1-c1ccco1	2%	13µM*	-21%	-14%	?	-6%	?
N#Cc1sc2nc(-c3ccccc3)cc(-c3ccco3)c2c1N	?	4µM*	?	?	35µM*	?	4.1µM*
CCN(CCO)c1nc(SC)nc2c1sc1nc(-c3ccco3)c3c(c12)CCC3	?	10µM*	-9%	-24%	-13%	-5%	?
O=C1C(Cl)=C(NCCN2CCOCC2)C(=O)c2ncccc21	?	5µM*	.	.	.	?	5.8µM*
CC(=O)c1ccc(NC(=O)C2CCC(CNS(=O)(=O)c3cccs3)CC2)cc1 (stereo not given)	.	-8%	8%	.	.	.	.
SMILES	APE1 inh	BLM inh-1	FEN1 inhibitor	L3MBTL1 inh	WRN inhibitor	RECQ1 helicase	BLM inh-2
N#Cc1c(-c2ccc(O)cc2)no[n+]1[O-]	-12%	.	.	.	.	.	.
CC(C)CN(C(=O)COC(=O)c1cc2c(s1)CCC2)C1CCS(=O)(=O)C1 (stereo not given)	13µM*	25µM*	?	20µM*	?	?	?
COc1ccc(/C=N/N(C)C2=NS(=O)(=O)c3ccccc32)cc1	-17%	-4%	8%	.	0%	.	.
N#C/C(=C\c1ccc(OC(=O)c2cccs2)cc1)c1nc2ccccc2[nH]1	7%	20µM*	1%	-5%	?	7%	-8%
Cc1ccc(-c2nc(NC(=O)CSc3cc(C)c4ccccc4n3)ns2)cc1	?	6.3µM*	?	6%	-15%	18%	18µM*
CCn1ncc(Cl)c1C(=O)Nc1ccc2c(c1)CCC2	13%	25µM*	.	.	.	.	18µM*
Cc1cccc(Nc2nn3c(=O)c4cc5c(cc4nc3s2)OCO5)c1	.	11µM*	4%	.	.	.	10µM*
COc1cccc(Cn2c(CNC(=O)Cc3cccc(C)c3)nc3cccnc32)c1	.	0%	-8%	.	.	.	.
COc1cccc(=O)c2c(C)n(CC(=O)c3ccccc3)c(C)c12	-3%	25µM*	-14%	?	-13%	-18%	4%
Cc1ccc(NC2=CC(=O)c3sc(C)nc3C2=O)cc1	?	7.9µM*	.	.	.	-3%	20µM*
Nc1cc2c(cc1[N+](=O)[O-])OCCO2	5%	1%	2%	-4%	-14%	0%	.
O=C(Nc1ccc(NC(=O)c2ccc(Cl)cc2Cl)cc1)c1ccc2c(c1)OCO2	-14%	2%	4%	.	19%	.	.
O=C(CCl)Nc1ccccc1Sc1ccc(Cl)cc1	9%	16µM*	-3%	.	-2%	i	11µM*
COc1ccccc1CCNC(=O)C(=O)NCC(c1cccs1)S(=O)(=O)c1cccs1 (stereo not given)	.	-8%	-7%	.	.	.	.
Cc1nnc(SCC(=O)NCc2ccc(N(C)C)cc2)c2nn(-c3ccccc3)c(C)c12	.	-8%	-5%	.	.	.	.
COC(=O)c1ccc(C(=O)OC)c(NC(=O)C2CC(=O)N(C3CCCC3)C2)c1 (stereo not given)	.	.	3%	.	9%	.	.
CC1CCCN(C(=O)c2cc3c(Cl)nc4ccccc4c3s2)C1 (stereo not given)	.	1%	-24%	.	.	.	.
N#C/C(=C/c1ccncc1)c1nc2ccccc2c(=O)[nH]1	-2%	-16%	9%	.	-26%	-10%	.
